D1 antag: human D1 dopamine receptor antagonism. actives 3.2% (n = 360,000). AID 504652. HEK293 TREx D1 cells, calcium flux, dopamine EC80; active compounds read low. activity change, negative = inhibition, % at 10 µM; in the data active = activity change below about -30%; also: % is scaled to controls: 0 for no effect and ±100 for the full control effect
Target sequence (P21728 whole entry, looked up): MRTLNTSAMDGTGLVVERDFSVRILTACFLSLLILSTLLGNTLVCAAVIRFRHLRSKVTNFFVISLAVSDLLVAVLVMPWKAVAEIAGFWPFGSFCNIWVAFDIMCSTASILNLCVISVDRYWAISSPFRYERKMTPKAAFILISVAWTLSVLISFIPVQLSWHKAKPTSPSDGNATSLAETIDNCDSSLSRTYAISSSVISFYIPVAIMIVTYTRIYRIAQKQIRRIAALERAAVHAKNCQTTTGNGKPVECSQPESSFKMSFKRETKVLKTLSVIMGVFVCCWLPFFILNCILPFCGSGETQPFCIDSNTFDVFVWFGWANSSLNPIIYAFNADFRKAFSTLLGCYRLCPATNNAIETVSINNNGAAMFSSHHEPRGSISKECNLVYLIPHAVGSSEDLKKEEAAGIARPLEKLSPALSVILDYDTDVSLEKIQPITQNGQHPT
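Calcium flux readout: force-coupled, inducible Hek293 Trex D1 line, cells induced overnight at 30 C with tetracycline, dye-loaded 30–90 min at RT. Antagonism scored against EC80 dopamine challenge given 180 s after compound.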
GRP78 ERSR act: induces the endoplasmic reticulum stress response in human glioma cells | Potency, µM, without a hit: at the top dose activation, hits mostly activators | U87-MG GRP78 promoter luciferase reporter, 16 h | actives 0.02% (n = 420,000); active = well fitted activation curve with a large enough effect; also: potency is read from the fitted curve at half-maximal effect; series mostly up to about 76 µM; % of control where 0% means no effect; nearly all actives have a fitted effect of over 35% in size
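Stably transfected U87-MG glioma cells carrying a GRP78-based luciferase sensor; 16 h compound incubation. Luminescence end-point read 10 min after Bright-Glo addition at room temperature.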
D1 potentiator: potentiators of human D1 dopamine receptor; P21728; HEK293 TREx D1 cells, calcium flux, dopamine EC20 potentiation; potentiation, % at 10 µM; actives 0.036% (n = 360,000); AID 504651; in the data active = potentiation above about 30%; also: 0% is about no effect
D1 agonist: activates the human D1 dopamine receptor; P21728; activation, % at 2 µM; HEK293 T-REx D1 cells, calcium flux, agonist mode; actives 1% (n = 360,000); also: 0% is about no effect
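Inducible HEK293 T-REx D1 cells, force-coupled to calcium signalling, were plated at 4000 cells/well with tetracycline and held overnight at 30 C. After no-wash calcium dye loading, compound-evoked calcium rise over 180 s flagged agonists.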
TRHR ag: activates the human TRH receptor; P34981; TRHR cells, calcium flux fluo-8, FDSS agonist mode; activation, % at 2 µM; actives 0.18% (n = 360,000); AID 493084; also: 0% is about no effect
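TRHR-expressing cells loaded with fluo-8 calcium dye; 23 nL library compound pin-transferred, kinetic FDSS fluorescence (Ex 480/Em 530) recorded about 180 s for agonist-induced calcium release, before a 10 nM TRH EC20 addition for potentiator mode.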
TRHR PAM: allosterically enhances the human TRH receptor | TRHR cells, fluo-8 calcium fluorescence, EC20 TRH enhancement | enhancement, % at 2 µM | actives 0.66% (n = 360,000) | AID 493056; in the data active = enhancement above about 30%; also: 0% is about no effect
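TRHR-expressing cells loaded with fluo-8 calcium dye were read kinetically (ex 480/em 530) during compound addition, then stimulated with an EC20 of TRH (10 nM final). Enhancement of the Gq-mediated intracellular calcium response was scored.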
An asterisk follows results filed as active; nt = no result given. An excerpt weighted towards active compounds, which were near 4% of everything screened. Rule as the data show it, unless noted: active = activation above about 30%; inactive = the rest.

SMILES | D1 antag | GRP78 ERSR act | D1 potentiator | D1 agonist | TRHR ag | TRHR PAM
Cc1oc(-c2cccc(NC(=O)C3CCCN(C)C3)c2)nc1CNC(=O)c1coc2c1C(=O)CCC2 (configuration not stated) | nt | -6% | nt | nt | nt | nt
COc1ccccc1C(=O)Oc1c(Sc2ccccc2)c(C)nn1C(C)(C)C | 3 | -4% | 0 | 2 | 0 | -4
Cc1ccc(NS(=O)(=O)c2ccc(C(=O)N3CCCC(C(F)(F)F)C3)cc2)cc1 (configuration not stated) | -62* | 15% | 4 | 70* | 16 | -3
COC(=O)[C@H]1CCCN1C(=O)Nc1cccc(Oc2c(F)c(F)c(F)c(F)c2F)c1 | -31* | -7% | -2 | 4 | 0 | -4
CCCCCCCCCCn1c2c(c(=N)c3c1CCC3)CCC2 | 1 | -14% | -2 | 22 | 3 | 1
Cc1ccc(NC(=O)c2ccccc2OCC(=O)Nc2ccccc2F)cc1S(=O)(=O)N(C)C | -38* | 0% | -1 | 3 | 2 | 6
O=C(N/N=C/C(Br)=C/c1ccccc1)C1CC1 | -41* | 4% | -6 | 2 | 0 | -8
CCOc1ccccc1N(CC)C(=O)c1cc2c(=O)n(CC)c3ccccc3c2s1 | 0 | -2% | -5 | 5 | 0 | 50*
CCN(CC(=O)Nc1ccccc1OC)CC(=O)Nc1ccccc1-c1ccccc1 | 6 | -7% | 6 | 2 | -2 | -11
Cn1cnnc1SCC(=O)c1ccc(O)c(O)c1 | 8 | -2% | 5 | 2 | 0 | -2
Oc1ccc(Br)cc1-c1nc2cnccn2c1NC1CCCC1 | -27 | -1% | -5 | 1 | -1 | -4
CCc1nc(NC(C)(C)C)c2cnn(-c3ccccc3)c2n1 | 32 | 0% | 6 | 32* | 1 | -5
Cc1cccc(CNC(=O)c2c3n(c(C)cc2=O)-c2ccccc2SC(c2ccsc2)C3)n1 (configuration not stated) | nt | -4% | nt | nt | nt | nt
O=C1C=CC(=O)N1Cc1ccccn1 | nt | -3% | nt | nt | nt | nt
O=C(CCc1nnc2n(CCc3ccccc3)c(=O)c3ccccc3n12)NCCCN1CCCCC1 | -56* | -3% | -6 | 0 | 0 | -4
O=C(CCN1CCN(c2ccccc2F)CC1)Nc1cccc(F)c1 | -43* | -3% | -6 | 10 | 0 | 5
COc1ccc(N2C(=O)c3ccccc3NC2c2ccc(OC)c(Cn3cc([N+](=O)[O-])cn3)c2)cc1 (configuration not stated) | -38* | 0% | -9 | 0 | -1 | -1
COc1cc(OC)cc(C(=O)Nc2ccc3nc(N4CCCCC4)cc(C)c3c2)c1 | -46* | 1% | 5 | -1 | 0 | 5
COc1ccc(-n2nc(C(=O)NCC(=O)NCC3COc4ccccc4O3)c3ccccc3c2=O)cc1OC (configuration not stated) | 18 | -1% | 2 | 5 | 0 | -5
CN(CC(=O)Nc1cc(S(=O)(=O)N2CCCC2)ccc1Cl)Cc1ccc2c(c1)OCO2 | -37* | -5% | -8 | 4 | 0 | 1
COCCNC(=O)C1(C(F)(F)F)C/C(=C\Cc2ccccc2)CCCO1 (configuration not stated) | nt | -4% | nt | nt | nt | nt
O=C(c1ccc2c(c1)OCO2)C1CCCN(C2CCN(CCc3ccccc3)CC2)C1 (configuration not stated) | -32* | -3% | -5 | 16 | 3 | -5
COc1ccc(NC(=O)/C(C#N)=C/c2ncc([N+](=O)[O-])n2C)c(OC)c1 | -3 | 1% | 2 | 4 | -1 | 1
CCN(CC)c1ccc2cc(-c3nnc(-c4ccncc4)o3)c(=O)oc2c1 | -18 | -5% | -9 | 199* | 285* | 12
CC(C)C(NC(=O)c1ccc2c(c1)OCO2)C(=O)N/N=C/c1cccs1 (configuration not stated) | -27 | -4% | -8 | 0 | 0 | -6
SMILES | D1 antag | GRP78 ERSR act | D1 potentiator | D1 agonist | TRHR ag | TRHR PAM
N#C/C(=C/c1ccc(N2CCCCC2)o1)C(=O)Nc1ccc2ccccc2c1 | -38* | -2% | -8 | 313* | 106* | -14
COc1ccc(C(=O)Nc2cc(C(C)=O)c(/C=C/N(C)C)oc2=O)cc1 | 20 | -6% | -3 | 41* | 22 | -5
CCc1ccc(C(=O)Nc2ccc3nc(C)ccc3c2)cc1 | -31* | 0% | -10 | 2 | -1 | 4
Cc1ccc(NC(=O)c2c(NC(=O)C(F)(F)F)sc3c2CCCCC3)cc1 | -42* | -2% | -2 | 32* | 2 | 9
CCCCCNC(=O)c1ccc2c(=O)n(CCc3ccccc3)c(=O)[nH]c2c1 | 8 | -2% | -1 | 1 | 0 | 4
CCCCNC(=O)C(=O)N/N=C/c1cccc(Br)c1 | 3 | -4% | -4 | 5 | -1 | -3
O=C(CNS(=O)(=O)c1ccccc1Br)OCC(=O)N1CCc2ccccc21 | -57* | -2% | -5 | 4 | 0 | -3
CCCN1C(=O)S/C(=C\c2ccc(N3CCOCC3)cc2C)C1=O | -3 | nt | -6 | 5 | -1 | 10
CCOC(=O)C(C)N1C(=O)S/C(=C/c2cc(C)n(-c3ccncc3)c2C)C1=O (configuration not stated) | -1 | 3% | -5 | 4 | 0 | -3
Cc1ccc(NCc2nnc(SCC(N)=O)o2)c(C)c1 | -9 | -5% | -1 | 2 | 0 | -5
CCCCC(CC)C(=O)NCc1ccc(F)cc1 (configuration not stated) | 1 | -2% | 0 | 5 | 0 | -1
Cc1ccc(S(=O)(=O)n2nc(-c3ccccc3)nc2NCc2ccc(Cl)cc2)cc1 | -57* | -2% | 0 | 5 | 3 | 6
COc1cc(C(=O)OCC(=O)N2CCCC2)cc(OC)c1OC | -42* | 4% | -4 | 3 | 7 | -3
Cc1cc(-c2nnc(SCC(=O)Nc3ccccc3C(F)(F)F)o2)c(C)n1-c1ccccc1 | -1 | -5% | -4 | 52* | 8 | 6
CNC(=S)N(CCO)Cc1cc2cc3c(cc2[nH]c1=O)OCCO3 | 14 | -3% | -1 | 3 | 0 | 10
CCOc1ncccc1C(=O)OCC(=O)Nc1ccc(S(=O)(=O)N2CCCC2)cc1 | -56* | -1% | -4 | 4 | 0 | -3
CN1CCCC1CCNS(=O)(=O)c1ccc(Br)cc1 (configuration not stated) | -33* | 4% | -13 | 6 | -1 | -2
O=C(Nc1ccc(F)cc1)c1cccnc1NCCc1ccccc1 | -33* | 1% | -4 | 1 | 1 | -2
CC1CCN(CCCOc2ccc(OCc3ccccc3)cc2)CC1 | -40* | 4% | -10 | 76* | 2 | -1

High-throughput results as filed in PubChem BioAssay.
